Data published in PubChem BioAssay (EPA / NIEHS).
The source made the active and inactive calls. How the source made its calls: active means hit-call score of the fitted dose curve at least 0.9, where 1 is the maximum; inactive means score below 0.9.

Experiments:
[1] = target: Bile acid receptor (Homo sapiens) (UniProt Q96RI1); experiment: ATG_IR1_CIS: Attagene CIS-FACTORIAL HepG2 Assay for human Nuclear Receptor Subfamily 1 Group H Member 4 (NR1H4), IR1 submotif (AID 2282946); details: IR1 reporter transcription, actives raise or lower the signal
Sequence of Bile acid receptor (Homo sapiens) (Q96RI1 whole entry, looked up): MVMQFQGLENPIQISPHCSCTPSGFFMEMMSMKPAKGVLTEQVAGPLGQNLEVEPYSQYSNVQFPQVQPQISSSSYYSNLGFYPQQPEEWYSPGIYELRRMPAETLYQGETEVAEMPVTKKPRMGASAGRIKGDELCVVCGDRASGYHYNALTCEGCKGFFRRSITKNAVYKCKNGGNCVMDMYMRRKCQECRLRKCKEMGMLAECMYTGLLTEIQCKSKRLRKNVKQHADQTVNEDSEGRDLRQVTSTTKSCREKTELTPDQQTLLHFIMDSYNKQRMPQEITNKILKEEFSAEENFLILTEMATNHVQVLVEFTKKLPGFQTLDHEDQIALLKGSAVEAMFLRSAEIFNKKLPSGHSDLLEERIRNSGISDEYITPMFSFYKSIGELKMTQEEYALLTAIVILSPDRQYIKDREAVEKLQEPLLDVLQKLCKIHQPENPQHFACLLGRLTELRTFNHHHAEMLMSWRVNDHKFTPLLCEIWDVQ
Outline: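 HepG2 cells transiently transfected with multiple cis-promoter-driven reporter units to measure endogenous transcription factor activity; 24 h exposure. Reporter mRNA read by RT-PCR, FAM labelling, HpaI digestion and capillary electrophoresis. Bidirectional fit versus DMSO.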

[2] = ATG_GRE_CIS: Attagene CIS-FACTORIAL HepG2 Assay for human Glucocorticoid Response Elements (GRE) (AID 2282947); details: HepG2 GRE cis-reporter, Attagene multiplex mRNA; actives raise or lower the signal
Outline: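 Endogenous transcription factor activity is read through cis-element reporter constructs transiently transfected into HepG2 cells. After 24 h treatment, labelled RT-PCR products are resolved by capillary electrophoresis; DMSO sets baseline for bidirectional curve fitting.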

[3] = ATG_ISRE_CIS: Attagene CIS-FACTORIAL HepG2 Assay for human Interferon Regulatory Factor 1 (IRF1) binding to an Interferon-Stimulated Response Element (ISRE) (AID 2282948); details: HepG2 ISRE cis-reporter (Attagene), mRNA transcription readout; actives raise or lower the signal
Outline: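 Quantitation relies on labelled RT-PCR fragments separated by capillary electrophoresis. Human HepG2 cells bearing cis-promoter reporter constructs were treated 24 h; DMSO served as baseline for bidirectional fitting.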

[4] = ATG_M_32_CIS: Attagene CIS-FACTORIAL HepG2 Assay for M32 Transcription Factor (Internal Marker) (AID 2282949); details: HepG2 Attagene cis-factorial M32 reporter, mRNA; actives raise or lower the signal;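 further: background control marker of the multiplexed CIS panel rather than a real target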
Outline: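 Internal background marker read-out: RT-PCR/capillary electrophoresis fluorescence of reporter transcripts from transiently transfected HepG2 cells after 24 h chemical exposure. Activity fitted bidirectionally relative to DMSO negative control.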

[5] = ATG_M_06_CIS: Attagene CIS-FACTORIAL HepG2 Assay for M06 Transcription Factor (Internal Marker) (AID 2282950); details: HepG2 Attagene CIS-FACTORIAL M06 internal marker reporter; actives raise or lower the signal
Outline: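 HepG2 cells transiently transfected with cis-regulated multiple reporter transcription units were exposed to chemical for 24 h; reporter mRNA was quantified by RT-PCR, 6-FAM primer labelling, HpaI digestion and capillary electrophoresis, fitted bidirectionally against DMSO.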

[6] = target: Hypoxia-inducible factor 1-alpha (Homo sapiens) (UniProt Q16665); experiment: ATG_HIF1a_CIS: Attagene CIS-FACTORIAL HepG2 Assay for human Hypoxia Inducible Factor 1 (HIF1A) (AID 2282951); details: HepG2 Attagene cis-factorial HIF1a reporter transcription; actives raise or lower the signal
Sequence of Hypoxia-inducible factor 1-alpha (Homo sapiens) (Q16665 whole entry, looked up): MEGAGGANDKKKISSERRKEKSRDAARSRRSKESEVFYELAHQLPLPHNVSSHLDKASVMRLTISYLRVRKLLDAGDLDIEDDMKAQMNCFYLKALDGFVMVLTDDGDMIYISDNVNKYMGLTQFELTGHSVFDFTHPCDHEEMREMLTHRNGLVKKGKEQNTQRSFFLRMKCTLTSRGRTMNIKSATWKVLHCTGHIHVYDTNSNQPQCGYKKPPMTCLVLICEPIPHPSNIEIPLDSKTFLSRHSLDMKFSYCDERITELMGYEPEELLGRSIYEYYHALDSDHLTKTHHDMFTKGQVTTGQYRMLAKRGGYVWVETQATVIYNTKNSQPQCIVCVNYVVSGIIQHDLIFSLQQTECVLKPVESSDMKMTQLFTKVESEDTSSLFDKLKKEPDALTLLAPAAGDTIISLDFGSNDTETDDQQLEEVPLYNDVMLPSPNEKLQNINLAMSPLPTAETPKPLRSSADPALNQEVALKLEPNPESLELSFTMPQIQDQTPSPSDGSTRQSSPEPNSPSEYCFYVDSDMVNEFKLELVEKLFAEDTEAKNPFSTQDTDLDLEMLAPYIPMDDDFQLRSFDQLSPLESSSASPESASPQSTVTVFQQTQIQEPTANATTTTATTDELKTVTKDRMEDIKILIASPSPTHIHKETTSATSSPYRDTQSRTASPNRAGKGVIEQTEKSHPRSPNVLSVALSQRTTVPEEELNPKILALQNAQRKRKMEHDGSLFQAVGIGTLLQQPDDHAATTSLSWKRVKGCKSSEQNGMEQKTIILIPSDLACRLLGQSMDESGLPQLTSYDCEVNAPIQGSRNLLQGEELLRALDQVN
Outline: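 Activity is fitted in both directions relative to DMSO. Reporter transcripts are read by RT-PCR, fluorescent primer extension and capillary electrophoresis after 24 h chemical treatment. The cells are HepG2 carrying transiently transfected cis-element-driven reporter units responding to endogenous factors.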

[7] = target: Hepatocyte nuclear factor 6 (Homo sapiens) (UniProt Q9UBC0); experiment: ATG_HNF6_CIS: Attagene CIS-FACTORIAL HepG2 Assay for human Hepatocyte Nuclear Factor 6 (HNF6) (AID 2282952); details: HepG2 Attagene cis-factorial HNF6 reporter transcription; actives raise or lower the signal
Sequence of Hepatocyte nuclear factor 6 (Homo sapiens) (Q9UBC0 whole entry, looked up): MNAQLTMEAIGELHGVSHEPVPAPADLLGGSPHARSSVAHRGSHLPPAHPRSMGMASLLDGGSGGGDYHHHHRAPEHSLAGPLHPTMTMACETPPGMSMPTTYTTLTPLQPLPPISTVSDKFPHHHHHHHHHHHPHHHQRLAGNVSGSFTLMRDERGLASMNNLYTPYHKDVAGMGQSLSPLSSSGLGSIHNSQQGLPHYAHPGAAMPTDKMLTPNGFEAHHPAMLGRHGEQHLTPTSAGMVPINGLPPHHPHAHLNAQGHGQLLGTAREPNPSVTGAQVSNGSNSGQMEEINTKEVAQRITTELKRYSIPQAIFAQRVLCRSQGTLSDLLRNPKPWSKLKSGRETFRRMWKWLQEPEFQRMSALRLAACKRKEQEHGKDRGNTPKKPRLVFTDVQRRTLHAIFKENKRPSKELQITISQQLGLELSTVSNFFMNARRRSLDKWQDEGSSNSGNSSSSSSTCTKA
Outline: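 Multiplexed mRNA reporter assay in transfected HepG2; 24 h dosing; RT-PCR plus capillary electrophoresis fluorescence; DMSO-referenced bidirectional curve fitting.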

[8] = target: Heat shock factor protein 1 (Homo sapiens) (UniProt Q00613); experiment: ATG_HSE_CIS: Attagene CIS-FACTORIAL HepG2 Assay for human Heat Shock Transcription Factor 1 (HSE) (AID 2282953); details: HepG2 HSE cis-reporter, Attagene RNA transcription; actives raise or lower the signal
Sequence of Heat shock factor protein 1 (Homo sapiens) (Q00613 whole entry, looked up): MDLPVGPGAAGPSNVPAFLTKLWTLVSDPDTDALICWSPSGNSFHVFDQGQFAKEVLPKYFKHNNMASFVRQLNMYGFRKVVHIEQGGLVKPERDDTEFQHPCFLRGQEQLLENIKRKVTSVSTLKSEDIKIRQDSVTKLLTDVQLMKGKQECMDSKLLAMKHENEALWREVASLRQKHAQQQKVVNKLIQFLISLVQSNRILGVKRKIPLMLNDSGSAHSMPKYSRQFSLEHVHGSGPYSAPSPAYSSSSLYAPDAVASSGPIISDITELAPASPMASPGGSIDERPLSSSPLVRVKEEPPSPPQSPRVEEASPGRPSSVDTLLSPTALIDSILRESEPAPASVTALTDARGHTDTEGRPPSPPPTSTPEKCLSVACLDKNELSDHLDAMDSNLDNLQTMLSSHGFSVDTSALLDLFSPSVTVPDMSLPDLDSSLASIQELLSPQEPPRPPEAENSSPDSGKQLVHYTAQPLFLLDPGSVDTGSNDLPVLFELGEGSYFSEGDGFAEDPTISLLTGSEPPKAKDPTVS
Outline: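 HepG2 cells transiently transfected with multiple reporter transcription units under cis-regulatory promoter control, measuring endogenous transcription factor activity. After 24 h chemical exposure, reporter mRNA quantified by RT-PCR, fluorescent labelling, HpaI digestion and capillary electrophoresis; bidirectional fit versus DMSO.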

[9] = ATG_MRE_CIS: Attagene CIS-FACTORIAL HepG2 Assay for human Metal Responsive Element (MRE) (AID 2282954); details: HepG2 MRE cis-reporter transcription, Attagene multiplex; actives raise or lower the signal
Outline: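 Fluorescent reporter fragments separated by capillary electrophoresis give mRNA induction for the MRE unit after 24 h treatment of transfected HepG2 cells. Endogenous transcription-factor activity is read; DMSO serves as negative control and baseline.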

[10] = ATG_PBREM_CIS: Attagene CIS-FACTORIAL HepG2 Assay for human Phenobarbital-responsive Enhancer Module (PBREM) (AID 2282955); details: HepG2 PBREM cis-reporter, Attagene multiplexed transcription; actives raise or lower the signal
Outline: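 Endogenous transcription factor activity was read from reporter transcripts in transiently transfected human HepG2 liver cells after 24 h dosing. RT-PCR products were fluorescently labelled, HpaI-cut and sized by capillary electrophoresis; activity fitted bidirectionally against DMSO baseline.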

[11] = target: Paired box protein Pax-6 (Homo sapiens) (UniProt P26367); experiment: ATG_Pax6_CIS: Attagene CIS-FACTORIAL HepG2 Assay for human Paired Box 6 (PAX6) (AID 2282956); details: HepG2 CIS-FACTORIAL PAX6 reporter transcription, RNA readout; actives raise or lower the signal
Sequence of Paired box protein Pax-6 (Homo sapiens) (P26367 whole entry, looked up): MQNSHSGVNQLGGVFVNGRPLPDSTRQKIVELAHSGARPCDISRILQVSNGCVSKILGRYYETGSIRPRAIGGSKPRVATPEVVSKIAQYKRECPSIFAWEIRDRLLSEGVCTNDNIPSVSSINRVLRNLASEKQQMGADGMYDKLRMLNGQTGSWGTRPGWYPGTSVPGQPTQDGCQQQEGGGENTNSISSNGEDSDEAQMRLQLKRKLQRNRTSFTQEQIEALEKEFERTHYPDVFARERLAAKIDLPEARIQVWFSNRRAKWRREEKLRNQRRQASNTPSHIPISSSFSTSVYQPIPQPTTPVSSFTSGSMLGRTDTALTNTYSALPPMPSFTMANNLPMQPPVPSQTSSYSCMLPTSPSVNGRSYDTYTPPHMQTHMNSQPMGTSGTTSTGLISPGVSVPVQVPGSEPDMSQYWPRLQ
Outline: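 After twenty-four hours of chemical exposure, transfected HepG2 cells are harvested for RNA. Cis-promoter reporter transcripts are amplified, fluorescently labelled and sized by capillary electrophoresis, with gain and loss of signal scored against DMSO.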

[12] = ATG_PXRE_CIS: Attagene CIS-FACTORIAL HepG2 Assay for human Pregnane X Receptor Element (PXRE) (AID 2282957); details: HepG2 Attagene CIS-FACTORIAL PXRE reporter, mRNA; actives raise or lower the signal
Outline: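 Cells: HepG2, transiently transfected reporter units under cis promoter control. Exposure: 24 h. Detection: reporter mRNA via RT-PCR/CE fluorescence; bidirectional fitting, DMSO-referenced.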

[13] = ATG_RORE_CIS: Attagene CIS-FACTORIAL HepG2 Assay for human RAR-related Orphan Receptor Element (RORE) (AID 2282959); details: HepG2 Attagene cis-factorial RORE reporter, mRNA; actives raise or lower the signal
Outline: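 RORE reporter transcripts reflecting endogenous factor activity were read after 24 h compound exposure of transfected HepG2 cells, using reverse transcription, PCR, fluorescent labelling and capillary electrophoresis sizing. Gain or loss fitted against DMSO.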

[14] = target: Transcription factor Sp1 (Homo sapiens) (UniProt P08047); experiment: ATG_Sp1_CIS: Attagene CIS-FACTORIAL HepG2 Assay for human Specificity Protein 1 (Sp1) (AID 2282961); details: HepG2 Sp1 cis-reporter transcription, actives raise or lower the signal
Sequence of Transcription factor Sp1 (Homo sapiens) (P08047 whole entry, looked up): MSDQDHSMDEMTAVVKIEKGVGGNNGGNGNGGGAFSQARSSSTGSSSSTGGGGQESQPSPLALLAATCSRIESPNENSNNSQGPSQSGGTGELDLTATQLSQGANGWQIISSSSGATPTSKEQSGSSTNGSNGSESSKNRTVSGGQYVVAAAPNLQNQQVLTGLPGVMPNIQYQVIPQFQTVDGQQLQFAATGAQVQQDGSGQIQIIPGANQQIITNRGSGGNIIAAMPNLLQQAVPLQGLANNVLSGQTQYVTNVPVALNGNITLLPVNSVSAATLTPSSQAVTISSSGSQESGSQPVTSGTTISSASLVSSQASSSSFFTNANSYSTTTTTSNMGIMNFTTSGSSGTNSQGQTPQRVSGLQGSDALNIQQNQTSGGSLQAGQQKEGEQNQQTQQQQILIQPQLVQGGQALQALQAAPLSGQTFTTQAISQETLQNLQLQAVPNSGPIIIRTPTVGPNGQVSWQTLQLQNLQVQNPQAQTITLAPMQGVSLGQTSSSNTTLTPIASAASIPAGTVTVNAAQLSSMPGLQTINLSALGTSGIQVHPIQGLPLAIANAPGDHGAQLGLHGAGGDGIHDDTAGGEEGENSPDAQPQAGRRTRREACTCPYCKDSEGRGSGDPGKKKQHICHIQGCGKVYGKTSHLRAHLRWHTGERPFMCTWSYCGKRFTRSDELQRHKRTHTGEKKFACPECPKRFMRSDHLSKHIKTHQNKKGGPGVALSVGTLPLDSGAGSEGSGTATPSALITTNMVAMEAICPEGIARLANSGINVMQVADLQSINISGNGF
Outline: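 Read-out is reporter transcript level, measured by RT-PCR and fluorescent capillary electrophoresis after 24 h chemical treatment. System: transiently transfected HepG2 cells reporting endogenous transcription factor activity; gain or loss fitted against DMSO baseline.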

[15] = target: Signal transducer and activator of transcription 3 (Homo sapiens) (UniProt P40763); experiment: ATG_STAT3_CIS: Attagene CIS-FACTORIAL HepG2 Assay for human Signal Transducer and Activator of Transcription 3 (STAT3) (AID 2282963); details: HepG2, Attagene cis-factorial STAT3 reporter transcription; actives raise or lower the signal
Sequence of Signal transducer and activator of transcription 3 (Homo sapiens) (P40763 whole entry, looked up): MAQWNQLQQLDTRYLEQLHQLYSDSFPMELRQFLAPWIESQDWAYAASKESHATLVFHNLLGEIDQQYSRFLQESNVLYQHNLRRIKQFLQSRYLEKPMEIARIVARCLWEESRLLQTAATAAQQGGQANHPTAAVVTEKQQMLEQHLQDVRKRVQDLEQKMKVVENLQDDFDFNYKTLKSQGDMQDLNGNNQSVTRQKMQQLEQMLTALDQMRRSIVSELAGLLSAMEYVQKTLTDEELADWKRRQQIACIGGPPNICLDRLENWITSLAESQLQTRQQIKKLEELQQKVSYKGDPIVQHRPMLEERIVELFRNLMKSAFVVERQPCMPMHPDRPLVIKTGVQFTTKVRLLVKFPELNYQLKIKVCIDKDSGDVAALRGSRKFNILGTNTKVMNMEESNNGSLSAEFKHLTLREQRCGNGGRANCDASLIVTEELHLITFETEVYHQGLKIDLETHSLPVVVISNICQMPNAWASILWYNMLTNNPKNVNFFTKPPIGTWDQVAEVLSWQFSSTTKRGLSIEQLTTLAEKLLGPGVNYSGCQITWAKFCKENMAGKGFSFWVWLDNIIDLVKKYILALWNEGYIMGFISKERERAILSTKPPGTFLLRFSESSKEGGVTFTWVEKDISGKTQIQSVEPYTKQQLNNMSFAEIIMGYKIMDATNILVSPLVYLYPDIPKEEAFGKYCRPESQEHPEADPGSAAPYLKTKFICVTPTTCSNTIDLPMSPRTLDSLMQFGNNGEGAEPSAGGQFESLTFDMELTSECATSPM
Outline: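 Values derive from bidirectional fits relative to DMSO of reporter mRNA levels, measured by RT-PCR with capillary electrophoresis, in HepG2 cells carrying transiently transfected cis-regulated reporter units and exposed 24 h.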

[16] = ATG_TA_CIS: Attagene CIS-FACTORIAL HepG2 Assay for human TA Basal Promoter (AID 2282964); details: HepG2 Attagene CIS-factorial TA basal promoter reporter; actives raise or lower the signal
Outline: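 HepG2 cells transiently transfected with multiplexed cis-promoter reporter units, dosed 24 h. Reporter mRNA measured by RT-PCR, 6-FAM labelling, HpaI digestion and capillary electrophoresis; bidirectional fit versus DMSO baseline, serving as background control.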

[17] = ATG_TCF_b_cat_CIS: Attagene CIS-FACTORIAL HepG2 Assay for human T-Cell-Factor with beta-catenin (TCF/b-cat) (AID 2282965); details: HepG2 TCF/beta-catenin cis-reporter transcription, actives raise or lower the signal
Outline: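 HepG2 cells transiently transfected with cis-promoter-driven multiplexed reporter units; reporter mRNA measured 24 h after dosing by RT-PCR, FAM labelling, HpaI digestion and capillary electrophoresis. Bidirectional fitting relative to DMSO baseline.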

[18] = ATG_PPRE_CIS: Attagene CIS-FACTORIAL HepG2 Assay for human Peroxisome Proliferator-activated Response Element (PPRE) (AID 2282958); details: HepG2 PPRE cis-element reporter, Attagene transcription factor profiling; actives raise or lower the signal
Outline: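 Endogenous PPRE-driven transcription is measured in HepG2 cells carrying transfected multi-reporter constructs. Reporter transcripts are quantified by RT-PCR, HpaI digestion and capillary electrophoresis 24 h after dosing. DMSO baseline, bidirectional fit.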

[19] = ATG_Sox_CIS: Attagene CIS-FACTORIAL HepG2 Assay for human SRY-box transcription factor (SOX) (AID 2282960); details: HepG2 Attagene cis-factorial SOX reporter, mRNA; actives raise or lower the signal
Outline: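 Reporter transcripts, measured by RT-PCR and capillary electrophoresis of labelled fragments, report endogenous SOX transcription factor activity. Transiently transfected human HepG2 cells receive chemical for 24 h; changes in either direction are fitted relative to DMSO.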

[20] = ATG_SREBP_CIS: Attagene CIS-FACTORIAL HepG2 Assay for human Sterol Regulatory Element Binding (SREBP) (AID 2282962); details: HepG2 Attagene cis-factorial SREBP reporter, mRNA; actives raise or lower the signal
Outline: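 Twenty-four hours after chemical dosing of transfected HepG2 cultures, reporter RNA was converted to cDNA, amplified, end-labelled with 6-FAM and resolved by capillary electrophoresis. Responses were fitted relative to DMSO.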

Measured: AC50

CCCSP(=O)(OCC)SCCC
active: [12] 15.2 µM
not listed: [18] | [19] | [20]
inactive: all other assays above

CCC(CC)Nc1c([N+](=O)[O-])cc(C)c(C)c1[N+](=O)[O-]
active: [1] 50 µM | [3] 50 µM | [9] 28.9 µM | [12] 5.39 µM
not listed: [13] | [20]
inactive: all other assays above

C=C(C)[C@H]1Cc2c(ccc3c2O[C@@H]2COc4cc(OC)c(OC)cc4[C@@H]2C3=O)O1
active: [6] 0.0274 µM | [9] 0.0899 µM | [10] 0.0505 µM | [18] 0.0321 µM | [14] 0.039 µM
not listed: [13] | [19] | [20]
inactive: all other assays above

N#CSCSC#N
active: [12] 1.26 µM
not listed: [19]
inactive: all other assays above

CCc1cccc(CC)c1N(COC)C(=O)CCl
active: [12] 1.15 µM | [14] 7.75 µM
not listed: [20]
inactive: all other assays above

COP(=O)(OC)C(O)C(Cl)(Cl)Cl (configuration not stated)
active: [9] 31.5 µM | [12] 16.1 µM | [18] 41.5 µM
not listed: [6] | [13] | [19] | [20]
inactive: all other assays above

CCOP(=O)(NC(C)C)Oc1ccc(SC)c(C)c1 (configuration not stated)
active: [10] 16.2 µM | [12] 2.73 µM | [18] 21.4 µM
not listed: [8] | [13] | [19] | [20]
inactive: all other assays above
